Bioassay records (PubChem)
GPR151 activ: activators of human GPR151; Q8TDV0; PathHunter beta-arrestin GPR151 cells, luminescence; activation, % at 11.2 µM; 650,000 compounds, 1% hits; AID 1508602; in the data active = activation above about 4.9%
FBW7 activator: activators of human E3 ligase FBW7. AlphaScreen FBW7–phospho-cyclin E peptide binding, activator screen. normalized activity (activation), % at 26.1 µM. 650,000 compounds, 0.13% hits; in the data active = normalized activity above about 1.9%;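 also: purified mutant Fbw7 with reduced substrate affinity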
Target sequence (Q969H0 whole entry, looked up): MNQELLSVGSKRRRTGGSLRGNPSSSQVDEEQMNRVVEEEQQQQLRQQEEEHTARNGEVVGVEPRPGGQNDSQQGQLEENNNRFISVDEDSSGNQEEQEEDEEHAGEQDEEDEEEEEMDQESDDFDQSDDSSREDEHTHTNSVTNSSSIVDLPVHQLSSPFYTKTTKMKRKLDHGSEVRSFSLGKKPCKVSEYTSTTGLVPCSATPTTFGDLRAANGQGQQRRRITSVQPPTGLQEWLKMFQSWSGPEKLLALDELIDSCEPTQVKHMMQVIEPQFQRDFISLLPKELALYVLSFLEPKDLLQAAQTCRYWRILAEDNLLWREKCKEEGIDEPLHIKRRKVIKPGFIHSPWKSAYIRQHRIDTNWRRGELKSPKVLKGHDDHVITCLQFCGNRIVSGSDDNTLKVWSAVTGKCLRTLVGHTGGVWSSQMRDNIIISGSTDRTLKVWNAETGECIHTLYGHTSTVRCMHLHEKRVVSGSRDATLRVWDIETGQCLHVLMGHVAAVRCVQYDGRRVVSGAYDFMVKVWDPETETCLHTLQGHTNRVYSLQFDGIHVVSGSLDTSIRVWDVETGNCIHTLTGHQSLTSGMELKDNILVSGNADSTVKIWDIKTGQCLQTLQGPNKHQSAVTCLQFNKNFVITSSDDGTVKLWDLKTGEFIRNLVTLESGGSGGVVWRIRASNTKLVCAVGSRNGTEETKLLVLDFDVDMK
MITF primary: blocks human microphthalmia-associated transcription factor | AID 1259374 | inhibition, % at 2.6 µM | O75030 | 650,000 compounds, 0.91% hits | AlphaScreen MITF homodimerization, bead proximity signal; in the data active = inhibition above about 50%
TEAD-YAP inh: TEAD-YAP interaction inhibition. HEK-TIYL cells, TEAD-Gal4/YAP UAS-luciferase luminescence. inhibition, % at 9.12 µM. 640,000 compounds, 1.4% hits. AID 1259422; in the data active = inhibition above about 32%
Of the large screens only hits and unclear results are named; the others gave an inactive call. A selection: hits, their analogues and other compounds. The true share with any hit is near 3.5%.

COc1ccc(C2CC(=O)C3=C(C2)Nc2ccccc2NC3c2ccc(C(F)(F)F)cc2)cc1OC (stereo not given)	none
Cc1nc(NCc2ccccn2)c2cc(C)sc2n1	none
O=C(Nc1sc2c(c1C(=O)O)CCCC2)c1ccccc1F	TEAD-YAP inh 51.7
Oc1ccc(CCNc2nc(Nc3ncccn3)nc3c2ncn3-c2ccccc2)cc1	none
CC1(C2CCN(C(=O)Cc3ccsc3)CC2)NC(=O)N(C2Cc3ccccc3C2)C1=O (stereo not given)	none
Cc1cc(NC(=O)CSc2nc3ccccc3c(=O)n2CCCC(=O)N2CCCC2)n[nH]1	TEAD-YAP inh 54
COc1ccc2cc3c(N)nn(C(=O)c4ccco4)c3nc2c1	TEAD-YAP inh 59
Fc1ccccc1Nc1nc(N2CCOCC2)c2ccccc2n1	none
CCOc1ccc(Cl)cc1S(=O)(=O)N1CCCC(C)C1 (stereo not given)	none
C(=N\Nc1nn[nH]n1)/c1ccc2c(c1)OCO2	none
O=C(N/N=C/c1ccc(F)cc1)c1cccc2ccccc12	none
O=C(Nc1nc(-c2ccccn2)cs1)c1ccc(S(=O)(=O)N2CCOCC2)cc1	TEAD-YAP inh 48
CCCNc1nc(Nc2nc3ccccc3n2C)nc2c1ncn2-c1ccccc1	TEAD-YAP inh 54.6
CCCCC(=O)Nc1cc(OC)c(OC)cc1C(=O)O	FBW7 activator 2.2
CC(=O)C(C)Oc1cc(O)c2c(=O)cc(-c3ccccc3)oc2c1 (stereo not given)	none
CCCOC(=O)c1[nH]c2c(c1C)C(=O)CC(c1ccco1)C2 (stereo not given)	TEAD-YAP inh 56
OCCC1CCCCN1c1ccnc2c(-c3cccc(O)c3)cnn12 (stereo not given)	TEAD-YAP inh 95
O=C(O)CCCN1C(=O)/C(=C/c2ccccc2F)SC1=S	TEAD-YAP inh 54
c1csc(CNc2ncnc3ccccc23)c1	TEAD-YAP inh 51
NC(=O)c1ccccc1Nc1cc(NC(=O)Cc2ccc(CN3CCOCC3)cc2)ncc1C(F)(F)F	TEAD-YAP inh 98.6
O=C(O)c1ccccc1-c1ccccc1C(=O)Nc1ccccc1	none
CC1C(=O)NN=C1C(=O)N/N=C\C=C\c1ccccc1 (stereo not given)	none
CCOC(=O)CCC(=O)Nc1cccc2c(NC(=O)CCC(=O)OCC)cccc12	none
CCOC(=O)N1CCC(c2nnc(-c3ccc(Cl)cc3Cl)o2)CC1	none
COc1cccc(C2C(C#N)=C(N)OC3=C2C(=O)CC(c2ccccc2)C3)c1OC (stereo not given)	none
CC(=O)Oc1ccc(C(=O)Nc2ccc3ccccc3c2)cc1	TEAD-YAP inh 36
CCN(c1cccc(C)c1)S(=O)(=O)c1ccc(Sc2ccc(Br)cc2)c(C(=O)O)c1	none
Cc1cc(=O)[nH]c(N/N=C/c2cc(Br)cc(Br)c2O)n1	none
COc1ccc(NCc2ccc(C(=O)O)o2)cc1	none
COc1cc(/C=C(\C#N)c2nc3ccccc3[nH]2)c(Br)cc1O	TEAD-YAP inh 41
Cc1ccc(NC(=O)CSc2nc(N)cc(=O)[nH]2)cc1	none
Oc1ccc(-c2noc(-c3ccc(F)cc3)n2)cc1	TEAD-YAP inh 65
COC(=O)C1=C(C(=O)OC)SC(=C2C(=S)C(C)(C)N(C(=O)c3ccccc3-c3ccccc3)c3cc(C)ccc32)S1	MITF primary 61
CCCNc1ccc2ncc(-c3ccc(O)c(OC)c3)n2n1	TEAD-YAP inh 71.3
COc1cccc2cc(C(=O)Nc3ccccc3)/c(=N/NS(=O)(=O)c3ccccc3)oc12	none
c1ccc(Nc2cc(Nc3ccc(N4CCOCC4)cc3)ncn2)cc1	none
O=C1C=CC(=O)N1CCCCCCN1C(=O)C=CC1=O	TEAD-YAP inh 41
CCC(C)Nc1nc(-c2ccc(Br)cc2)nc2ccccc12 (stereo not given)	none
COc1ccccc1OCCCCn1c(C2CC2)nc2ccccc21	none (no result: FBW7 activator, MITF primary, TEAD-YAP inh)
Cc1cc(Cl)c(S(=O)(=O)N2CCSCC2)cc1OCC(=O)NC1CCCCC1	TEAD-YAP inh 38
CCN(CC)C(=O)C1CCCN(c2nc(NCCN3CCOCC3)c3ncn(Cc4ccc(C(F)(F)F)cc4)c3n2)C1 (stereo not given)	none
C#CC(O)(c1ccc(OC)cc1)c1ccc(OC)c2ccccc12 (stereo not given)	TEAD-YAP inh 56
Cc1ccc(C(=O)C2C(c3cccs3)C(C#N)(C#N)C3C=Cc4ccccc4N23)cc1 (stereo not given)	TEAD-YAP inh 43.4
CCOC(=O)C1=C(C)NC(SC)=C(C#N)C1CC(C)C (stereo not given)	TEAD-YAP inh 38
CCCC[n+]1ccccc1/C=C1\Sc2ccccc2N1CC	TEAD-YAP inh 89
CCOC(=O)c1c(NC(=O)c2cccs2)sc(C(=O)Nc2ccccc2OC)c1C	none
O=C(Nc1ccc(C23CC4CC(CC(C4)C2)C3)cc1)c1cccc(Cl)c1	TEAD-YAP inh 60
O=C(COc1ccccc1)Nc1nnc(C2CCCCC2)o1	none
CN1C(=O)/C(=C\C=C\c2ccco2)SC1=S	MITF primary 82
Cc1cnc(Nc2nc3ccccc3n2C)nc1Nc1ccc2c(c1)OCO2	TEAD-YAP inh 32
Oc1ccc(CCNc2nc(Nc3ccccn3)nc3c2ncn3-c2ccsc2)cc1	TEAD-YAP inh 45.5
Clc1ccccc1OCc1nc(-c2ccccn2)no1	none
Cc1nc(SCC(=O)Nc2cc(C(N)=O)cc(C(N)=O)c2)c2c(C)c(C)sc2n1	FBW7 activator 16
O=C(N/N=C/c1ccc(O)cc1O)c1ccc[n+](CCO)c1	MITF primary 101
S=c1[nH]ncn1/N=C/c1ccc(N2CCOCC2)cc1	TEAD-YAP inh 73
O=C(Nc1c2c(nn1-c1ccc(F)cc1)CSC2)c1ccccc1Cl	none
CCOC(=O)CC(=O)CSc1nc2c(sc(=S)n2-c2ccc(C)cc2C)c(=O)n1-c1ccc(OCC)cc1	none
Oc1c(C(c2ccccc2Cl)N2CCOCC2)ccc2cccnc12 (stereo not given)	MITF primary 62, TEAD-YAP inh 84
CCCCOc1ccc(S(=O)(=O)NCc2ccc(OC)cc2)cc1	none
COc1ccc(C(=O)Nc2sc3c(c2C(=O)O)CC(C)(C)OC3)cc1OC	TEAD-YAP inh 40
COc1cc(-c2cnn3ccc(Nc4ccccc4)nc23)cc(OC)c1OC	TEAD-YAP inh 46.9
CCOC(=O)c1ccc(Nc2cc(C)nc(-c3ccccc3)n2)cc1	TEAD-YAP inh 39.5
N=C1c2ccccc2C(=O)C1c1ccccc1 (stereo not given)	MITF primary 65
Cn1ncc2c1/C(=C/c1ccc(Cl)cc1)CC2	TEAD-YAP inh 54.8
C=CCOC(=O)c1[nH]c2c(c1C)C(=O)CC(c1ccco1)C2 (stereo not given)	TEAD-YAP inh 51
COc1ccccc1NC(=O)c1oc2ccc3c(c2c1C)C(=O)CC(C)(C)O3	TEAD-YAP inh 33
O=c1oc2cc(O)ccc2cc1-c1nnc(Nc2ccc(F)cc2)s1	none
CCC(C)c1ccc(NC(=O)c2c(-c3ccccc3Cl)noc2C)cc1 (stereo not given)	none
O=C1CCc2ccc(OCc3cn4ccccc4n3)cc21	TEAD-YAP inh 58
C#CCN(C)C(=O)c1c(C)nc2sccn12	FBW7 activator 1.9
CCOc1ccc(NC(=O)CSc2nnc(CNC(=O)c3cccs3)n2-c2ccc([N+](=O)[O-])cc2)cc1	none
Cc1cccc(-c2cc(C(=O)N3CCN(c4ccc([N+](=O)[O-])cc4)CC3)c3ccccc3n2)c1	none
N#CC(C#N)C(C#N)(C#N)C1CCCC1=O (stereo not given)	MITF primary 78
CCOC(=O)c1c(N)sc(C(=O)Nc2ccc(OC)cc2)c1C	TEAD-YAP inh 42
